Bioassay records from PubChem.
PNC inhibitor: High Content Assay for Compounds that inhibit the Assembly of the Perinucleolar Compartment | PC3M PTB-GFP, PNC prevalence imaging, 16 h; stronger effect = lower value | 140,000 tested, 3.1% active | activity change (PNC), negative = inhibition, % at 10 µM;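 active means readout at or below -70, meaning at least 70% loss of cells showing the perinucleolar compartment, a nuclear body marking cancer cells; inconclusive means readout between -30 and a set limit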
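Compounds are pinned in duplicate onto adhered PC3M cells stably expressing GFP-tagged PTB and incubated 16 h at 37 C. Cells are then fixed, nuclei stained with Hoechst, and PNC-positive cells counted.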
HTT ATP protect: qHTS Multiplex Assay to Identify Dual Action Probes in a Cell Model of Huntington: Cytoprotection (ATP); PC12 HTT-Q103 induced, cytoprotection, ATP luminescence, 40 h; Potency, µM (highest dose often 56.4 µM), most hits filed as activators; 230,000 tested, 0.14% active; AID 1471, 2008; further: nearly all actives have a fitted effect of over 45% in size
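Rat PC12, Q103 Htt exon1-GFP fusion, ecdysone promoter; tebufenozide inducer 100 nM final; compound titration; qHTS, 1500 cells/well; ATPlite luminescent read.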
HPGD inh: qHTS Assay for Inhibitors of HPGD (15-Hydroxyprostaglandin Dehydrogenase) | Potency, µM, most hits filed as inhibitors | 150,000 tested, 4.3% active | 15-hydroxyprostaglandin dehydrogenase [NAD(+)] (Homo sapiens), P15428 | purified HPGD, NADH fluorescence kinetic, PGE2 substrate | AID 894, 2007; active means well fitted inhibition curve with a large enough effect, not every such curve was filed as active; inconclusive means small, poorly fitted or top-dose-only effect, or another doubt; inactive means no such curve, though single readings can be large or run the other way
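20 nM HPGD preincubated 15 min at room temperature with compound in 50 mM Tris-HCl pH 8, 0.01% Tween 20. Started with 1 mM NAD+ and 30 uM prostaglandin E2; NADH fluorescence (360/450 nm) read 5 times over 30-s intervals, last minus first.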
GoLoco inh red: qHTS Assay for Inhibitors of RGS12 GoLoco Motif Activity (Red Fluorophore); Gai1:RGS12 GoLoco peptide FP, rhodamine, 10 min; Potency, µM (highest dose often 61.6 µM), hits mostly inhibitors; 230,000 tested, 0.44% active; AID 880, 2007; active means well fitted inhibition curve with a large enough effect, not every such curve was filed as active; inactive means no such curve, though single readings can be large or run the other way; further: nearly all actives have a fitted effect of over 30% in size
ALDH1A1 block: qHTS Assay for Inhibitors of Aldehyde Dehydrogenase 1 (ALDH1A1); 220,000 tested, 7.3% active; Aldehyde dehydrogenase 1A1 (Homo sapiens), P00352; Purified ALDH1A1, NADH fluorescence, propionaldehyde substrate; Potency, µM (doses to about 75.3 µM), usual class: inhibitors; active means well fitted inhibition curve with a large enough effect, not every such curve was filed as active; inconclusive means small, poorly fitted or top-dose-only effect, or another doubt; inactive means no such curve, though single readings can be large or run the other way
Target sequence (P00352 whole entry, looked up): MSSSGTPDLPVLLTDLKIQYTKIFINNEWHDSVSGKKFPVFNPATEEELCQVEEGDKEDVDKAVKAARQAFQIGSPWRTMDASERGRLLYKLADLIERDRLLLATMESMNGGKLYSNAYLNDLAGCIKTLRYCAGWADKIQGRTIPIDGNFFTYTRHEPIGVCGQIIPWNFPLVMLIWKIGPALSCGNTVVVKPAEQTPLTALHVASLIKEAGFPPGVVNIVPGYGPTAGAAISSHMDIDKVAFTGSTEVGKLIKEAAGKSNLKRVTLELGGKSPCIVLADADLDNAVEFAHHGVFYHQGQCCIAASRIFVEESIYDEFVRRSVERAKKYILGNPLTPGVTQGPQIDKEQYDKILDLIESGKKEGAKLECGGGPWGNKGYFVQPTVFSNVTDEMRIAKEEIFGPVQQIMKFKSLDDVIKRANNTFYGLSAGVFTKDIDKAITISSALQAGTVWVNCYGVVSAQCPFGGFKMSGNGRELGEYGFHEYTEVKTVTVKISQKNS
HttQ103 aggreg: qHTS Multiplex Assay to Identify Dual Action Probes in a Cell Model of Huntington: Aggregate Formation (GFP); AID 1688, 2009; Potency, µM (series often up to 46.1 µM), actives largely listed as inhibitors; PC12 HttQ103-GFP aggregates, Acumen cytometry, 40 h; 220,000 tested, 1.1% active; further: nearly all actives have a fitted effect of over 60% in size
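Compounds (qHTS titration) were added to PC12 cells expressing an ecdysone-driven HTT exon 1 Q103–GFP fusion after induction with 100 nM tebufenozide. Aggregate formation was measured as GFP objects in cell lysates.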
Numbers stand for hits; n = inactive; u = inconclusive; x = not tested or not shown; [ ] = remark or other dose. Most compounds without a hit are left out; they make up all but 11% or so of the library. Unless noted, the call rests on the fitted dose curve; in most records, active means well fitted curve in the direction sought with a large enough effect; inconclusive means small, poorly fitted or top-dose-only effect, or another doubt; inactive means no such curve, though single readings can be large; an effect the other way counts as inactive or inconclusive.

SMILES | PNC inhibitor | HTT ATP protect | HPGD inh | GoLoco inh red | ALDH1A1 block | HttQ103 aggreg
O=C(CSc1nnc(-c2ccncc2)n1Cc1ccco1)N1c2ccccc2Sc2ccc(Cl)cc21 | -100.0 | n[10 µM] | n | n | n | n
C=CCC(C)(O)c1cccc(C(F)(F)F)c1 (configuration not stated) | x | n | n | n | n | x
CCCNC(=O)C1CCN(S(=O)(=O)c2cccs2)CC1 | x | n | x | n | n | n
Cc1ccc2cc(C(c3nnnn3Cc3ccccc3)N3CCN(c4ccccc4)CC3)c(=O)[nH]c2c1 (configuration not stated) | n | n | n | n | 25.1µM | n
Cc1ccccc1-c1nsc(SCC(=O)NCc2ccc3c(c2)OCO3)n1 | n | n[10 µM] | n | n | 22.4µM | n
O=C(c1ccco1)N1CCN(c2ncnc3sc4c(c23)CCC4)CC1 | u | n | 32µM | n | 10µM | n
O=C(CSc1nnc(-c2ccncc2)n1Cc1ccco1)Nc1nccs1 | -100.0 | n[10 µM] | n | n | n | n
Cc1ccc(-n2c(SCC(=O)OC(C)C)nnc2-c2ccncc2)cc1 | -100.0 | n | n | n | n | n
Cc1ccc(NC(=O)c2c(C)nn(-c3ccccc3)c2Cl)cc1 | n | n[10 µM] | 14µM | n | n | n
O=C(NNC(=S)NC(=O)c1sc2ccccc2c1Cl)c1ccc(Cl)cc1 | n | n[1.9 µM] | n | n | 28µM | n
Cc1ccnc(N2CCC(C(=O)NNC(=O)c3ccccc3C)CC2)n1 | n | n | u | n | n | n
CCn1nc(C)c(NC(=O)CCSc2nc(-c3ccco3)cc(C(F)(F)F)n2)c1C | n | n | u | n | 28µM | n
Cc1ccc(S(=O)(=O)N2CCN(C(=O)C3Cc4ccccc4CN3C(=O)c3ccco3)CC2)cc1 (configuration not stated) | n | n | n | n | 8.91µM | n
CC1=NCC[N@@+]1(CCc1ccccc1)Cc1ccccc1 | x | n[10 µM] | n | n[14.2 µM] | n[13.5 µM] | x
CCOc1ccc(S(=O)(=O)NCCC(=O)OCN2C(=O)c3ccccc3C2=O)cc1 | n | n[10 µM] | n | n | u | n
CCCN1C(=O)/C(=N\OCC(=O)Nc2ccc(C(C)C)cc2)c2ccccc21 | n | n[10 µM] | n | n | 0.5µM | n
COc1ccccc1Cn1c(=O)c2ccccc2n2c(SCc3csc(C)n3)nnc12 | n | n | n | n | u | n
COc1ccc(NC(=O)CCN2C(=O)C3C4CCC(C4)C3C2=O)cc1 (configuration not stated) | n | n[0.074 µM] | n | n | 13µM | n
Cc1nnc(SCc2cc([N+](=O)[O-])cc3c2OCOC3)n(N)c1=O | x | n | x | n | n | n
Cc1ccc(C(=O)N[C@@H](C)CN2C3=NC[C@H](C)N3C[C@H]2Cc2ccc(O)cc2)cc1Br | x | n[10 µM] | x | n | x | n[9.22 µM]
COC(=O)c1cc(=O)n2c(-c3ccc(OC)cc3)csc2n1 | n | n | n | n | 5µM | n
O=C(C#Cc1cccc([N+](=O)[O-])c1)c1ccccc1 | u | n | n | n | 3.5µM | u
COC(=O)C1CCN(c2nc3ccccc3nc2C(C#N)C(=O)NCCc2ccccc2)CC1 (configuration not stated) | n | n | n | n | n | n
O=C(CSc1nnc2scc(-c3ccccc3)n12)Nc1nsc(-c2ccccc2)n1 | n | n[10 µM] | u | n | u | u
O=C(O)CSc1nc2ccccc2o1 | n | n[10 µM] | n | n | n | n
SMILES | PNC inhibitor | HTT ATP protect | HPGD inh | GoLoco inh red | ALDH1A1 block | HttQ103 aggreg
Fc1ccccc1N1CCN(C(c2ccncc2)c2nnnn2C2CCCC2)CC1 (configuration not stated) | n | n | n | n | 25.1µM | n
C[C@H]1C[C@@H]2[C@@H]([C@@H](O)C[C@@]3(C)[C@H]2CC[C@]3(O)C(=O)CO)[C@@]2(C)C=CC(=O)C=C12 | x | n | n | n | u | n
FC(F)Oc1ccc(-c2csc(Cc3nnc4n3CCCCC4)n2)cc1 | -100 | n[10 µM] | n | n | n | n
CCCOc1ccc(NC(=O)C2CC(=O)N3CCCN=C3S2)cc1 (configuration not stated) | n | n[0.074 µM] | n | n | 2.8µM | n
O=C(CCCCCn1c(=O)[nH]c2ccsc2c1=O)N1CCCCC1 | n | n[10 µM] | 14.1µM | n | n | n
O=C(CSc1nnc(Cc2cccs2)n1Cc1ccco1)Nc1ccc(Cl)cc1Cl | n | n[0.074 µM] | n | n | u | u
CC1(C)CC(=O)c2c(nc3ccccc3c2N)C1 | n | n[10 µM] | u | n | u | n
COc1cccc(C2C(C(=O)c3sc(C)nc3C)=C(O)C(=O)N2CCN2CCOCC2)c1 (configuration not stated) | n | n[0.074 µM] | n | n | 20µM | n
COc1cccc2cc(C(C)OC(=O)Nc3ccc(C)cc3)oc12 (configuration not stated) | x | n | x | n | n | n
O=C(N/N=C1/C(=O)c2cccc3cccc1c23)c1ccc(Cl)cc1 | n | n | 28.2µM | n | u | u
O=c1c(-c2ccc(Cl)cc2)nc2cnc(N3CCOCC3)nc2n1C[C@H]1CCCO1 | x | n | x | n | u | x
Oc1ccc(Br)cc1/C=N/Nc1nc(N2CCCCC2)nc(N2CCOCC2)n1 | x | n[10 µM] | x | n | n | n[9.22 µM]
CC(=O)Nc1ccc(S(=O)(=O)Nc2ccc(S(=O)(=O)N3CCCC3)cc2)cc1 | n | n[10 µM] | n | n | 2.8µM | n
NC(Cc1c[nH]c2ccccc12)C(=O)NCC(=O)O (configuration not stated) | x | n[1.9 µM] | n | n | n | x
COc1ccccc1NC(=O)CN1CCN(Cc2ccccc2)CC1 | -87 | n | n | n | 10µM | n
CN(C)c1ccc(-c2nccc(Nc3ccc(F)cc3)n2)cc1 | x | n | x | n | u | x
Cc1ccnc(NC(=O)Nc2ccc3c(c2)OCO3)c1 | x | n | x | n | n | n
CC(N)=O | x | n[1.9 µM] | n | n | n | x
COc1cccc(/C=N/NC(=O)C(=O)NCc2cccnc2)c1OC | x | n[10 µM] | x | n | 15.8µM | n[9.22 µM]
CCN(C(=O)CSc1nc2nc(C)cc(C)n2n1)C1CCS(=O)(=O)C1 (configuration not stated) | x | n | x | n | n | n
CCOc1ccc(-n2c(=S)sc3c(=O)[nH]c(SCC(=O)NC(C)CC)nc32)cc1 (configuration not stated) | -83 | n | n | n | n | n[9.22 µM]
CC(C)C(=O)Nc1sc2c(c1C#N)CCCCC2 | n | n[10 µM] | n | n | n | n
